The results in this text go back to PubChem BioAssay (NCI).

The panel holds about 83,000 compounds, 20% with a hit somewhere; the sample as a whole holds those more often.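 A percent growth of 40 corresponds to 60% growth inhibition; 0 means no net growth; -100 means all cells died. Active threshold: below 10.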 The source made the active and inactive calls.

What all share (test): NCI-60 one-dose screen, 48 h (100 = growth as untreated, 0 = no growth, -100 = all killed)
In one experiment the test system is SK-MEL-2 melanoma. Conditions: 10 µM unless noted.
A further experiment has as its system EKVX NSCLC. The following applies: 10 µM unless noted.
Another experiment has as its system SN12C renal. Conditions: 10 µM unless noted.
The test system of the next experiment is UO-31 renal. The following applies: 10 µM unless noted.
In the next experiment the test system is TK-10 renal. The following applies: 10 µM unless noted.
The test system of the next experiment is ACHN renal. Conditions: 10 µM unless noted.
For another experiment, the system named is CAKI-1 renal. The following applies: 10 µM unless noted.
Another experiment relates to A498 renal. The following applies: 10 µM.
The test system of the next experiment is HL-60(TB) leukemia. The following applies: 10 µM unless noted.
For a further experiment, the system named is CCRF-CEM leukemia. The following applies: 10 µM unless noted.
The subject of a further experiment is MOLT-4 leukemia. Conditions: 10 µM unless noted.
For another experiment, the system named is SR leukemia. The following applies: 10 µM unless noted.
A further experiment deals with RPMI-8226 leukemia. Conditions: 10 µM unless noted.
Another experiment relates to OVCAR-8 ovarian. Conditions: 10 µM unless noted.
The subject of a further experiment is OVCAR-5 ovarian. Conditions: 10 µM unless noted.
Another experiment concerns OVCAR-4 ovarian. The following applies: 10 µM unless noted.
For a further experiment, the system named is SK-OV-3 ovarian. Conditions: 10 µM unless noted.
In a further experiment the test system is IGROV1 ovarian. Conditions: 10 µM unless noted.
A further experiment has as its system OVCAR-3 ovarian. Conditions: 10 µM unless noted.
For a further experiment, the system named is HS 578T breast. The following applies: 10 µM unless noted.

Consider `O=C(O)c1c(Cl)n(Cc2ccc(O)cc2)c2ccc(O)cc12`, for which the growth with SK-MEL-2 melanoma was 81.6% (inactive); in the experiment on EKVX NSCLC, 112% (inactive); in the experiment with SN12C renal it was 102% (inactive); in the experiment on UO-31 renal it was 61.1% (inactive); in the experiment on TK-10 renal, 137% (inactive); in the experiment on ACHN renal it was 112% (inactive). Besides, the growth is 95.2% (inactive) in the experiment with CAKI-1 renal; 107% (inactive) with A498 renal; 101% (inactive) in the experiment on HL-60(TB) leukemia; 81.6% (inactive) in the experiment with CCRF-CEM leukemia; 109% (inactive) in the experiment on MOLT-4 leukemia; 106% (inactive) in the experiment with SR leukemia. Moreover, the growth was 70.9% (inactive) in the experiment with RPMI-8226 leukemia; 103% (inactive) in the experiment with OVCAR-8 ovarian; 92.4% (inactive) in the experiment on OVCAR-5 ovarian; 104% (inactive) with OVCAR-4 ovarian; 115% (inactive) in the experiment on SK-OV-3 ovarian; 63.4% (inactive) in the experiment on IGROV1 ovarian. Also, the growth with OVCAR-3 ovarian is 93.9% (inactive); in the experiment with HS 578T breast, 102% (inactive).
For `CCOC(=O)C(Cc1ccc(N(CCCl)CCCl)cc1)NC(=O)C(CC(C)C)NC(C)=O` (stereo not drawn), the growth in the experiment on SK-MEL-2 melanoma is -2.13% (active); in the experiment on EKVX NSCLC it was 114% (inactive); in the experiment with SN12C renal, 25.4% (inactive); in the experiment on UO-31 renal, -48.7% (active); with TK-10 renal it was 21.3% (inactive); with ACHN renal it was 8.89% (active). For the same molecule, the growth with CAKI-1 renal is -20.7% (active); in the experiment with A498 renal, 86.5% (inactive); in the experiment with HL-60(TB) leukemia it was 13.1% (inactive); in the experiment on CCRF-CEM leukemia, 12.3% (inactive); with MOLT-4 leukemia, 6.43% (active); with SR leukemia, -13.9% (active). Besides, the growth with RPMI-8226 leukemia is 21% (inactive); in the experiment with OVCAR-8 ovarian it was 32.6% (inactive); in the experiment on OVCAR-5 ovarian, 36.8% (inactive); in the experiment with OVCAR-4 ovarian, -16.2% (active); with SK-OV-3 ovarian, 53.3% (inactive); in the experiment with IGROV1 ovarian, 22.5% (inactive). Further, in the experiment on OVCAR-3 ovarian, the growth was -34.4% (active).
Consider `CSc1nc(Cl)cc(N2CC2)n1`, for which the growth was 120% (inactive) in the experiment on SK-MEL-2 melanoma; 106% (inactive) with EKVX NSCLC; 104% (inactive) in the experiment with SN12C renal; 114% (inactive) in the experiment with UO-31 renal; 107% (inactive) in the experiment on TK-10 renal; 109% (inactive) in the experiment on ACHN renal. The growth in the experiment with CAKI-1 renal is 98.3% (inactive); in the experiment with A498 renal, 122% (inactive); with HL-60(TB) leukemia, 96.6% (inactive); in the experiment with CCRF-CEM leukemia, 77.6% (inactive); in the experiment with MOLT-4 leukemia, 108% (inactive); in the experiment with SR leukemia it was 109% (inactive). Further, the growth with RPMI-8226 leukemia is 73.8% (inactive); in the experiment on OVCAR-8 ovarian, 101% (inactive); with OVCAR-5 ovarian it was 111% (inactive); with OVCAR-4 ovarian, 114% (inactive); with SK-OV-3 ovarian, 115% (inactive); with IGROV1 ovarian, 123% (inactive). Further, the growth is 117% (inactive) in the experiment with OVCAR-3 ovarian and 110% (inactive) in the experiment with HS 578T breast.
Turning to `Fc1c[c-]c(-c2ccccn2)c(F)c1.[CH3-].[Pt+2].c1ccc([PH+](c2ccccc2)c2ccccn2)cc1`, the growth with SK-MEL-2 melanoma is -34.1% (active); in the experiment with EKVX NSCLC it was 4.9% (active); in the experiment with SN12C renal, 3.34% (active); in the experiment with UO-31 renal, -71.9% (active); with TK-10 renal, -1.18% (active); with ACHN renal, -80.4% (active). Further, the growth is -56.2% (active) in the experiment on CAKI-1 renal; -21% (active) with A498 renal; -6.41% (active) in the experiment with HL-60(TB) leukemia; 9.35% (active) with CCRF-CEM leukemia; 8.87% (active) in the experiment with MOLT-4 leukemia; -2.4% (active) with SR leukemia. Besides, the growth in the experiment on RPMI-8226 leukemia was -8.21% (active); in the experiment with OVCAR-8 ovarian, 10.3% (inactive); with OVCAR-5 ovarian, -48.1% (active); with OVCAR-4 ovarian it was -2.32% (active); in the experiment on SK-OV-3 ovarian, 5.32% (active); with IGROV1 ovarian, -12% (active). Moreover, the growth in the experiment with OVCAR-3 ovarian is -22.2% (active).
With `c1cc2c(c3c1CCNC3)OCO2`, the growth with SK-MEL-2 melanoma was 101% (inactive); in the experiment on EKVX NSCLC it was 95.6% (inactive); in the experiment with SN12C renal it was 100% (inactive); in the experiment with UO-31 renal, 90.2% (inactive); in the experiment on TK-10 renal, 101% (inactive); in the experiment on ACHN renal, 111% (inactive). Also, the growth was 91.1% (inactive) with CAKI-1 renal; 118% (inactive) in the experiment with A498 renal; 101% (inactive) in the experiment on HL-60(TB) leukemia; 124% (inactive) in the experiment on CCRF-CEM leukemia; 100% (inactive) in the experiment on MOLT-4 leukemia; 93% (inactive) with SR leukemia. The growth in the experiment with RPMI-8226 leukemia is 109% (inactive); in the experiment with OVCAR-8 ovarian, 107% (inactive); in the experiment on OVCAR-5 ovarian it was 108% (inactive); in the experiment on OVCAR-4 ovarian, 110% (inactive); in the experiment with SK-OV-3 ovarian, 92.6% (inactive); in the experiment with IGROV1 ovarian, 99.9% (inactive). For the same molecule, the growth with OVCAR-3 ovarian was 118% (inactive); in the experiment on HS 578T breast it was 112% (inactive).
Regarding `CC[C@H](C)[C@H](NC(=O)[C@H]1CCCCN1C)C(=O)N(C)[C@H](C[C@@H](OC(C)=O)c1cccc(C(=O)N[C@@H](Cc2ccccc2)C[C@H](C)C(=O)O)n1)C(C)C`, the growth in the experiment on SK-MEL-2 melanoma was 36.3% (inactive); in the experiment with EKVX NSCLC, 59.6% (inactive); with SN12C renal, 28.1% (inactive); with UO-31 renal, 44.7% (inactive); with TK-10 renal, 29% (inactive); in the experiment on ACHN renal it was 32.3% (inactive). Moreover, the growth in the experiment on CAKI-1 renal is 13.7% (inactive); with A498 renal, -2.46% (active); in the experiment with HL-60(TB) leukemia, -40% (active); in the experiment on CCRF-CEM leukemia it was 16.8% (inactive); with MOLT-4 leukemia, 17.8% (inactive); in the experiment with SR leukemia, 18% (inactive). The growth with RPMI-8226 leukemia is 22.7% (inactive); with OVCAR-8 ovarian, 17.7% (inactive); with OVCAR-5 ovarian, 52% (inactive); in the experiment on OVCAR-4 ovarian, 34.7% (inactive); in the experiment with SK-OV-3 ovarian, 8.71% (active); in the experiment with IGROV1 ovarian, 25.7% (inactive). The growth in the experiment with OVCAR-3 ovarian is -27.7% (active); with HS 578T breast, 28.1% (inactive).
With `CO[C@H]1CC[C@@]2(C)C(=CC[C@@H]3[C@@H]2CC[C@]2(C)C(=O)C(=O)C[C@@H]32)C1`, the growth in the experiment with SK-MEL-2 melanoma was 128% (inactive); in the experiment on EKVX NSCLC it was 108% (inactive); in the experiment on SN12C renal, 95.5% (inactive); in the experiment on UO-31 renal, 86.9% (inactive); in the experiment on TK-10 renal, 117% (inactive); in the experiment with ACHN renal, 102% (inactive). The growth in the experiment on CAKI-1 renal was 93% (inactive); in the experiment on A498 renal, 82.1% (inactive); in the experiment on HL-60(TB) leukemia it was 141% (inactive); with CCRF-CEM leukemia it was 95.3% (inactive); in the experiment with MOLT-4 leukemia it was 115% (inactive); with SR leukemia it was 107% (inactive). The growth with RPMI-8226 leukemia is 88.9% (inactive); in the experiment on OVCAR-8 ovarian it was 93.3% (inactive); in the experiment with OVCAR-5 ovarian, 103% (inactive); in the experiment on OVCAR-4 ovarian, 113% (inactive); in the experiment with SK-OV-3 ovarian, 103% (inactive); in the experiment on IGROV1 ovarian, 120% (inactive). Besides, the growth with OVCAR-3 ovarian was 105% (inactive); in the experiment with HS 578T breast, 92.6% (inactive).
